Eleven substances from ChEMBL document CHEMBL1201862, “PubChem BioAssay data set” (2004) can be followed below.

In all, about 57,000 sequences went through this assay and about 3,500 (6.1%) were called active. Rule as the data show it: active = GI50 up to about 1.1 µM and inactive = higher. Shown is part of a subset that was picked to be rich in actives. Measured potencies and affinities stand elsewhere.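 Grown in 96-well plates, cells were treated for 48 hours with each compound at five concentrations. Insufficient inhibition: endpoint recorded as highest concentration tested. Abbreviation: GI50, concentration required for 50% inhibition of growth.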

The test system of this assay is 786-0. In words: NCI tumour cell line growth inhibition, 48 h.
Substance “[Bis(aminomethyl)tetramethylenesilane]dichloropaltinum(II), CHEMBL2146205” returned a GI50 of 5780 nM.
Take “[Bis(aminomethyl)diethylsilane]tetrachloroplatinum(IV), CHEMBL2146203”: the GI50 turned out to be 2180 nM.
The substance “[Bis(aminomethyl)tetramethylenesilane]tetrachloropaltinum(IV), CHEMBL2146189” returned a GI50 of 3100 nM.
With “[Bis(aminomethyl)ethylmethylsilane]tetrachloroplatinum(IV), CHEMBL2146192” the figure was 1340 nM; with CISPLATIN, CHEMBL11359, 1100 nM; with “[Bis(aminomethyl)dimethylsilane]dichloroplatinum (II), CHEMBL2146201”, 6140 nM.
For the substance “[Bis(aminomethyl)pentamethylenesilane]dichloropaltinum(II), CHEMBL2146202”, the GI50 was found to be 916 nM.
Substance “[Bis(aminomethyl)pentamethylenesilane]tetrachloropaltinum(IV), CHEMBL2146204” displayed a GI50 of 1220 nM.
With “[Bis(aminomethyl)dimethylsilane]tetrachloroplatinum(IV), CHEMBL2146190” the figure was 2120 nM.
For “mu-(1,7-nanodiamine-N,N')bis-(cis-aminedichloroplatimum (II)), CHEMBL2146215”, the GI50 amounted to 8730 nM.
In the case of “cis-Bis[[(trimethylsilyl)methyl]amino]tetrachloroplatinum(IV), CHEMBL2146191”, the GI50 worked out at 5710 nM.
